Calls of active or inactive are those of the source. The calls were made as follows: active = hit-call score of the fitted dose curve at least 0.9, where 1 is the maximum; inactive = score below 0.9.
Legend:
[1] = ATG_E_Box_CIS: Attagene CIS-FACTORIAL HepG2 Assay for human Enhancer Box (E-box) (AID 2282936); settings: HepG2 E-box cis-reporter transcription, actives raise or lower the signal
Procedure, shortened: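 E-box-driven reporter transcripts measured in transiently transfected HepG2 after 24 h exposure: RNA reverse-transcribed, PCR-amplified, fluorescently labelled, digested and resolved by capillary electrophoresis. Gain or loss relative to DMSO.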

[2] = ATG_M_61_CIS: Attagene CIS-FACTORIAL HepG2 Assay for M61 Transcription Factor (Internal Marker) (AID 2282937); settings: HepG2 Attagene CIS-FACTORIAL M61 internal marker reporter; actives raise or lower the signal
Procedure, shortened: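 Cells were transfected with reporter units under cis-regulatory promoters, treated with chemicals for 24 h, then lysed for RNA. Reporter transcripts were quantified by RT-PCR and capillary electrophoresis, and activity was fitted bidirectionally against DMSO.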

[3] = ATG_EGR_CIS: Attagene CIS-FACTORIAL HepG2 Assay for human Early Growth Response 1 (EGR1) (AID 2282938); settings: HepG2 Attagene CIS-FACTORIAL EGR reporter mRNA; actives raise or lower the signal
Procedure, shortened: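 Endogenous TF activity in HepG2 liver cells was gauged through cis-promoter reporter constructs transiently transfected. After 24 h dosing, reporter mRNA was quantified by RT-PCR and capillary electrophoresis, and curves fitted in both directions versus DMSO.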

[4] = ATG_M_19_CIS: Attagene CIS-FACTORIAL HepG2 Assay for M19 Transcription Factor (Internal Marker) (AID 2282939); settings: HepG2 Attagene CIS-FACTORIAL M19 internal marker reporter; actives raise or lower the signal
Procedure, shortened: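 Following a 24 h exposure, RNA from transfected HepG2 cells was reverse-transcribed, PCR-amplified with reporter-specific primers, end-labelled with 6-FAM and HpaI-digested before capillary separation. Values represent gain or loss versus DMSO.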

[5] = ATG_Ets_CIS: Attagene CIS-FACTORIAL HepG2 Assay for human Erythroblast Transformation Specific (ETS) (AID 2282941); settings: HepG2 ETS cis-reporter transcription, actives raise or lower the signal
Procedure, shortened: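 Cis-regulated reporter mRNA induction in HepG2 (transient transfection), 24 h exposure, RT-PCR plus capillary electrophoresis detection; DMSO serves as negative control and baseline.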

[6] = molecular target: Hepatocyte nuclear factor 3-beta (Homo sapiens) (UniProt Q9Y261); assay: ATG_FoxA2_CIS: Attagene CIS-FACTORIAL HepG2 Assay for human Forkhead box A2 (FOXA2) (AID 2282942); settings: HepG2 cis-reporter transcription factor activity, 24 h; actives raise or lower the signal
Procedure, shortened: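 Endogenous transcription factor activity was read in HepG2 cells carrying transiently transfected cis-promoter reporter units. After 24 h dosing, reporter mRNA was quantified by RT-PCR and capillary electrophoresis, and values fitted bidirectionally versus DMSO.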

[7] = ATG_FoxO_CIS: Attagene CIS-FACTORIAL HepG2 Assay for human Forkhead box O (FoxO) (AID 2282943); settings: HepG2 Attagene cis-reporter, FoxO element, mRNA; actives raise or lower the signal
Procedure, shortened: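 Endogenous transcription factor activity read from multiplexed cis-promoter reporter transcripts in transiently transfected HepG2, 24 h after dosing. Reporter RNA measured via RT-PCR plus capillary electrophoresis of FAM-labeled products; gain or loss relative to DMSO.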

[8] = ATG_GLI_CIS: Attagene CIS-FACTORIAL HepG2 Assay for human Zinc Finger Protein GLI1 (AID 2282945); settings: HepG2, Attagene cis-factorial reporter mRNA, GLI element; actives raise or lower the signal
Procedure, shortened: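 Bidirectional curve fits relative to DMSO, using reporter mRNA levels from RT-PCR plus capillary electrophoresis. Cells were HepG2 transiently carrying cis-regulated reporter constructs, harvested 24 h after dosing.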

[9] = ATG_GRE_CIS: Attagene CIS-FACTORIAL HepG2 Assay for human Glucocorticoid Response Elements (GRE) (AID 2282947); settings: HepG2 GRE cis-reporter, Attagene multiplex mRNA; actives raise or lower the signal
Procedure, shortened: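 Reporter transcripts read by RT-PCR with capillary electrophoresis fluorescence after a 24 h chemical exposure of HepG2 cells transiently transfected with multiple cis-element reporter units. Gain or loss fitted against DMSO.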

[10] = ATG_ISRE_CIS: Attagene CIS-FACTORIAL HepG2 Assay for human Interferon Regulatory Factor 1 (IRF1) binding to an Interferon-Stimulated Response Element (ISRE) (AID 2282948); settings: HepG2 ISRE cis-reporter (Attagene), mRNA transcription readout; actives raise or lower the signal
Procedure, shortened: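 Multiplexed mRNA reporter readout in human liver HepG2 cells: cis-element-driven reporters transfected, compound added for 24 h, transcripts amplified, fluorescently labelled and sized by capillary electrophoresis; curve fitting bidirectional against DMSO.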

[11] = ATG_M_32_CIS: Attagene CIS-FACTORIAL HepG2 Assay for M32 Transcription Factor (Internal Marker) (AID 2282949); settings: HepG2 Attagene cis-factorial M32 reporter, mRNA; actives raise or lower the signal;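 also: background control marker of the multiplexed CIS panel rather than a real target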
Procedure, shortened: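 HepG2 transfectants (cis-regulated reporter transcription units) dosed 24 h. Reporter mRNA by RT-PCR plus CE, analysed as gain or loss relative to DMSO.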

[12] = ATG_M_06_CIS: Attagene CIS-FACTORIAL HepG2 Assay for M06 Transcription Factor (Internal Marker) (AID 2282950); settings: HepG2 Attagene CIS-FACTORIAL M06 internal marker reporter; actives raise or lower the signal
Procedure, shortened: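 Fluorescence-labelled RT-PCR products from cis-promoter reporter units, cut with HpaI and resolved by capillary electrophoresis, give the signal. Cells are human HepG2, dosed for 24 h. Serves as background control, fitted relative to DMSO.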

[13] = molecular target: Hypoxia-inducible factor 1-alpha (Homo sapiens) (UniProt Q16665); assay: ATG_HIF1a_CIS: Attagene CIS-FACTORIAL HepG2 Assay for human Hypoxia Inducible Factor 1 (HIF1A) (AID 2282951); settings: HepG2 Attagene cis-factorial HIF1a reporter transcription; actives raise or lower the signal
Procedure, shortened: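 Measures endogenous transcription-factor activity through cis-regulated reporter mRNA in HepG2. Cells dosed 24 h; transcripts quantified by RT-PCR with 6-FAM-labelled products separated by capillary electrophoresis; DMSO serves as negative control.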

[14] = molecular target: Hepatocyte nuclear factor 6 (Homo sapiens) (UniProt Q9UBC0); assay: ATG_HNF6_CIS: Attagene CIS-FACTORIAL HepG2 Assay for human Hepatocyte Nuclear Factor 6 (HNF6) (AID 2282952); settings: HepG2 Attagene cis-factorial HNF6 reporter transcription; actives raise or lower the signal
Procedure, shortened: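 Endogenous transcription factor activity in human HepG2 liver cells was captured through cis-regulated reporter constructs. After 24 h treatment, reporter mRNA was measured by RT-PCR with capillary electrophoresis, and activity was fitted in both directions relative to DMSO.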

[15] = molecular target: Heat shock factor protein 1 (Homo sapiens) (UniProt Q00613); assay: ATG_HSE_CIS: Attagene CIS-FACTORIAL HepG2 Assay for human Heat Shock Transcription Factor 1 (HSE) (AID 2282953); settings: HepG2 HSE cis-reporter, Attagene RNA transcription; actives raise or lower the signal
Procedure, shortened: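 After a 24 h incubation with test chemical, transfected HepG2 cells were harvested for RNA; reporter transcripts were measured by RT-PCR and capillary electrophoresis. Values reflect gain or loss of signal relative to DMSO.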

[16] = ATG_MRE_CIS: Attagene CIS-FACTORIAL HepG2 Assay for human Metal Responsive Element (MRE) (AID 2282954); settings: HepG2 MRE cis-reporter transcription, Attagene multiplex; actives raise or lower the signal
Procedure, shortened: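 Endogenous MRE-dependent transcription read as reporter mRNA in transiently transfected human HepG2 cells at 24 h. RNA reverse-transcribed, PCR-amplified, labelled and resolved by capillary electrophoresis; gain or loss relative to DMSO.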

[17] = ATG_PBREM_CIS: Attagene CIS-FACTORIAL HepG2 Assay for human Phenobarbital-responsive Enhancer Module (PBREM) (AID 2282955); settings: HepG2 PBREM cis-reporter, Attagene multiplexed transcription; actives raise or lower the signal
Procedure, shortened: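 Fluorescence of labelled reporter cDNA fragments, resolved by capillary electrophoresis, gives mRNA induction in transfected HepG2 cells treated for 24 h; DMSO serves as negative control and baseline.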

[18] = molecular target: Paired box protein Pax-6 (Homo sapiens) (UniProt P26367); assay: ATG_Pax6_CIS: Attagene CIS-FACTORIAL HepG2 Assay for human Paired Box 6 (PAX6) (AID 2282956); settings: HepG2 CIS-FACTORIAL PAX6 reporter transcription, RNA readout; actives raise or lower the signal
Procedure, shortened: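 Fluorescent RT-PCR products separated by capillary electrophoresis report PAX6-linked promoter mRNA in HepG2 cells 24 h post-dose. Curves fitted bidirectionally, DMSO as negative control.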

[19] = molecular target: Bile acid receptor (Homo sapiens) (UniProt Q96RI1); assay: ATG_IR1_CIS: Attagene CIS-FACTORIAL HepG2 Assay for human Nuclear Receptor Subfamily 1 Group H Member 4 (NR1H4), IR1 submotif (AID 2282946); settings: IR1 reporter transcription, actives raise or lower the signal
Procedure, shortened: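 HepG2 cells transiently transfected with multiplexed cis-element reporter units read endogenous transcription factor activity. After 24 h compound exposure, reporter mRNA was quantified by RT-PCR, fluorescent labelling, HpaI digestion and capillary electrophoresis; bidirectional fitting versus DMSO baseline.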

Measured: AC50

Chain of Heat shock factor protein 1 (Homo sapiens) (Q00613 whole entry, looked up): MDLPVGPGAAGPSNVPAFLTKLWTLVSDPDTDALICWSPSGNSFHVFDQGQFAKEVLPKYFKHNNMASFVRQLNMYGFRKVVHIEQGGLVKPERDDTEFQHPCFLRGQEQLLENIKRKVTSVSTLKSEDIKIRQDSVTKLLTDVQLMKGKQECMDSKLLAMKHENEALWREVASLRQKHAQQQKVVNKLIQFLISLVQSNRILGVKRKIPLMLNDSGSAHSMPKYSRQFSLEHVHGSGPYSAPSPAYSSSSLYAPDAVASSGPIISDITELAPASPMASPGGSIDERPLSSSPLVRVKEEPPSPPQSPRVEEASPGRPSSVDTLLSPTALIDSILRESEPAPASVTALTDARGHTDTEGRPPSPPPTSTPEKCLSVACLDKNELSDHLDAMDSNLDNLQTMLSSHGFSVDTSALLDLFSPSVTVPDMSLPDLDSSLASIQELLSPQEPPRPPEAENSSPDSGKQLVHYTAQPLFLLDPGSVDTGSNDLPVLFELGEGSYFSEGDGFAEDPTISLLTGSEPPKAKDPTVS
Chain of Hepatocyte nuclear factor 3-beta (Homo sapiens) (Q9Y261 whole entry, looked up): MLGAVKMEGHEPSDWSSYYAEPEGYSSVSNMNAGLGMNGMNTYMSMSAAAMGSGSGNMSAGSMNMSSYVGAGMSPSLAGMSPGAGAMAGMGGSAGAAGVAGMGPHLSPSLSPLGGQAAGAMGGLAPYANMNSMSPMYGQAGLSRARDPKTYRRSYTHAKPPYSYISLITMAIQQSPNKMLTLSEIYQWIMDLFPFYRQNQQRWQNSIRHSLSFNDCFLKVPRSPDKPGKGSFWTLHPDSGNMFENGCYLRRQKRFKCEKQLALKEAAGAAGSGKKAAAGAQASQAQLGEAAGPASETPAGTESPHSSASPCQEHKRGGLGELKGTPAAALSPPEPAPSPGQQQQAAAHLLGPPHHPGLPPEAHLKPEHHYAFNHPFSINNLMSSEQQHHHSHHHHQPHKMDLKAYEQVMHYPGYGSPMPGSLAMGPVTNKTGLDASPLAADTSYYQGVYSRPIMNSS
Chain of Paired box protein Pax-6 (Homo sapiens) (P26367 whole entry, looked up): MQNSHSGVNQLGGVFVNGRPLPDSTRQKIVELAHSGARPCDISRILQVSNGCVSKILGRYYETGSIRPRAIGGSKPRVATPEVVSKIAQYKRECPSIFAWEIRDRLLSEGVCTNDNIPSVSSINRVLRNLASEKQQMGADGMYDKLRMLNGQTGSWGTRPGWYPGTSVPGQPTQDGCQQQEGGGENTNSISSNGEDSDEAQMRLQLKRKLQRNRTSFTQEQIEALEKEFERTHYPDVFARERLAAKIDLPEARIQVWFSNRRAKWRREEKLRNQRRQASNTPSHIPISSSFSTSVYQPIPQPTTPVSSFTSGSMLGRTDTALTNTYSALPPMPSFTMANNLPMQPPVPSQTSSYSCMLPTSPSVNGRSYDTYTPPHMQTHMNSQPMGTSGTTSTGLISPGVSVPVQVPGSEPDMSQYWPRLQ
Chain of Hepatocyte nuclear factor 6 (Homo sapiens) (Q9UBC0 whole entry, looked up): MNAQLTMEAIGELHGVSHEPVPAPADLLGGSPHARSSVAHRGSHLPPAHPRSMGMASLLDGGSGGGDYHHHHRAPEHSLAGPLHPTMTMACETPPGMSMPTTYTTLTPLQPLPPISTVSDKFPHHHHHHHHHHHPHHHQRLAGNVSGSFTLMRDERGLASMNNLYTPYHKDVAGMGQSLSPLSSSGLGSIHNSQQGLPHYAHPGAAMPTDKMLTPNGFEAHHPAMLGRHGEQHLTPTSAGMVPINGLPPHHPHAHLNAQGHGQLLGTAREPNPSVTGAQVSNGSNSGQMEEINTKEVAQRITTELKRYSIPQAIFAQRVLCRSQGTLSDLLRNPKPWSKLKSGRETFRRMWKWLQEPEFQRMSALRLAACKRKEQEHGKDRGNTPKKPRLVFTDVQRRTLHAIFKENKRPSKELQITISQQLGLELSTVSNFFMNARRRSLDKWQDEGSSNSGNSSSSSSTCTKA
Chain of Hypoxia-inducible factor 1-alpha (Homo sapiens) (Q16665 whole entry, looked up): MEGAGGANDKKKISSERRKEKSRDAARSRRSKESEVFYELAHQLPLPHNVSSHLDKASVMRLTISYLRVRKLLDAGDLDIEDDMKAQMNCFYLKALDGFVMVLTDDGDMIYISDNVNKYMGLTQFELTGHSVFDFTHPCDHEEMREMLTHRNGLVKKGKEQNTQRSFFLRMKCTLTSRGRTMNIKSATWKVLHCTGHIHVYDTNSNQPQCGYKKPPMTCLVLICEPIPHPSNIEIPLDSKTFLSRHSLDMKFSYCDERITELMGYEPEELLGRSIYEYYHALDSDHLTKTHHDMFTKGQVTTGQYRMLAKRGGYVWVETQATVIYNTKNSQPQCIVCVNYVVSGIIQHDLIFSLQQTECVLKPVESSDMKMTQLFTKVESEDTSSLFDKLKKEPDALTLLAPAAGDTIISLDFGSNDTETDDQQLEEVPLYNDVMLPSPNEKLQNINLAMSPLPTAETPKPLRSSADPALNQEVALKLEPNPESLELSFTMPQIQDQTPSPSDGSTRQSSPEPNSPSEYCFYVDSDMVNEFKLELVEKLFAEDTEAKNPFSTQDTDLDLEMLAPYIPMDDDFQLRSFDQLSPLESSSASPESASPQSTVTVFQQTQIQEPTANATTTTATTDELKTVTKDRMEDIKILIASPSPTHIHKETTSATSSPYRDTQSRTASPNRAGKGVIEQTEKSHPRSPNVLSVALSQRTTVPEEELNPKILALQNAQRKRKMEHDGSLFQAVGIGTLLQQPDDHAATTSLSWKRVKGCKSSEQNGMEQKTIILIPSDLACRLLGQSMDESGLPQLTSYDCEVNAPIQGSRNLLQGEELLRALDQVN
Chain of Bile acid receptor (Homo sapiens) (Q96RI1 whole entry, looked up): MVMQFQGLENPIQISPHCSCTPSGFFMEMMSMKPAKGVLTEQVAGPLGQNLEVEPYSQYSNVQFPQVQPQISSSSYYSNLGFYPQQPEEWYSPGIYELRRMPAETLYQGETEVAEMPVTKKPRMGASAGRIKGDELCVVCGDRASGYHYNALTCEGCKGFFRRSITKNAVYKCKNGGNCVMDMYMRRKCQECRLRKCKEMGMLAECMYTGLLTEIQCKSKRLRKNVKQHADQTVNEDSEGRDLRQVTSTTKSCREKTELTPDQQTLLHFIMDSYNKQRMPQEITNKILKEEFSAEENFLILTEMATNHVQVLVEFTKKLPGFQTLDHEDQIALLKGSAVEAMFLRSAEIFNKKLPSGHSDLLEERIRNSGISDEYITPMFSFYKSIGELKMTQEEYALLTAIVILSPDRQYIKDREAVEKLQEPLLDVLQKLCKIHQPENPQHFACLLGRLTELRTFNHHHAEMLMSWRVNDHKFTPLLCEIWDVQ

ClC1=C(Cl)[C@]2(Cl)[C@H]3[C@H]([C@@H]4C=C[C@H]3C4)[C@@]1(Cl)C2(Cl)Cl
inactive: [1] | [2] | [4] | [5] | [6] | [7] | [8] | [9] | [10] | [11] | [12] | [13] | [14] | [15] | [17] | [18]
active: [3] 33.4 µM | [16] 33.4 µM

CCN(CC)CCO
inactive: [1] | [2] | [3] | [4] | [5] | [6] | [7] | [8] | [10] | [11] | [12] | [13] | [14] | [16]

CO[C@@H]1[C@H](OC(=O)NC(=O)CCl)CC[C@]2(CO2)[C@H]1[C@@]1(C)O[C@@H]1CC=C(C)C
active: [5] 47.8 µM
inactive: [1] | [2] | [3] | [4] | [6] | [7] | [8] | [9] | [10] | [11] | [12] | [13] | [14] | [15] | [16] | [17]

c1ccc2c(c1)oc1ccccc12
inactive: [1] | [2] | [3] | [4] | [5] | [6] | [7] | [8] | [10] | [11] | [12] | [13] | [14] | [15] | [16]

CCCSC(=O)N(CCC)CCC
inactive: [1] | [2] | [3] | [4] | [5] | [6] | [7] | [8] | [10] | [11] | [12] | [13] | [14] | [15] | [16] | [17] | [18]

C=CCc1ccc2c(c1)OCO2
inactive: [1] | [2] | [3] | [4] | [5] | [6] | [7] | [8] | [10] | [11] | [12] | [13] | [14] | [15] | [16] | [18]

O=C(O)C1C2CCC(O2)C1C(=O)O (centres undefined)
inactive: [1] | [2] | [3] | [4] | [5] | [6] | [7] | [9] | [12] | [14]
active: [8] 100 µM | [10] 61.9 µM | [11] 159 µM | [16] 149 µM

CCCCC(CC)COC(=O)c1ccc(C(=O)OCC(CC)CCCC)c(C(=O)OCC(CC)CCCC)c1 (centres undefined)
inactive: [1] | [2] | [3] | [4] | [5] | [6] | [7] | [8] | [10] | [11] | [12] | [13] | [14] | [16] | [18]

[As]#[In]
inactive: [1] | [2] | [3] | [4] | [5] | [6] | [7] | [8] | [10] | [11] | [12] | [13] | [14] | [15] | [16]

O=P(OCCCl)(OCCCl)OCCCl
inactive: [1] | [2] | [3] | [4] | [5] | [6] | [7] | [8] | [19] | [10] | [11] | [12] | [13] | [14] | [16] | [18]

Cc1ccc(N)c(N)c1
inactive: [1] | [2] | [4] | [5] | [6] | [7] | [8] | [9] | [10] | [11] | [12] | [13] | [14] | [15] | [18]
active: [3] 28.3 µM | [16] 29.1 µM

Reference: PubChem BioAssay (EPA / NIEHS)
